The whole screen tested about 5,500 compounds, of which about 2,000 (36%) were called active. Another 18% or so got no clear call; they are omitted. Cut-off read from the data, not from the text of the source: active = normalized growth mostly below about 0.91 (no sharp cut-off); inconclusive = no clear call, values can overlap the other calls; inactive = mostly above about 0.92. The list shows a part of the results.
Assay: chemical genetic growth profiling, strain panel (AID 1159580);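 note: tested at 20 µM; growth read once vehicle control cultures reached saturation at 30 °C; 1 = growth at the plate median or of vehicle wells; lower values mean less growth of the strain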
Conditions: S. cerevisiae deletion strains, growth OD
[1] = locus YAL013W, strain DEP1, active compounds read low
[2] = locus YBR229C, strain ROT2, active compounds read low
[3] = locus YCL061C, strain MRC1, active compounds read low
[4] = locus YDL101C, strain DUN1, active compounds read low
[5] = locus YDL134C, strain PPH21, active compounds read low
[6] = locus YDR150W, strain NUM1, active compounds read low
[7] = locus YEL061C, strain CIN8, active compounds read low
[8] = locus YGR078C, strain PAC10, active compounds read low
[9] = locus YHR030C, strain SLT2, active compounds read low
[10] = locus YHR087W, strain rtc3, active compounds read low
[11] = locus YJL187C, strain SWE1, active compounds read low
[12] = locus YJR043C, strain POL32, active compounds read low
[13] = locus YJR075W, strain HOC1, active compounds read low
[14] = locus YLR039C, strain RIC1, active compounds read low
[15] = locus YLR058C, strain SHM2 (second series), active compounds read low
[16] = locus YLR085C, strain ARP6, active compounds read low
[17] = locus YLR262C, strain YPT6, active compounds read low
[18] = locus YML094W, strain GIM5, active compounds read low
[19] = locus YMR219W, strain ESC1, active compounds read low
[20] = locus YMR263W, strain SAP30, active compounds read low
[21] = locus YMR307W, strain GAS1, active compounds read low
[22] = locus YNL153C, strain GIM3, active compounds read low
[23] = locus YNL298W, strain CLA4 (second series), active compounds read low
[24] = locus YNL322C, strain KRE1, active compounds read low
[25] = locus YNR030W, strain Alg12, active compounds read low
[26] = locus YOL006C, strain TOP1, active compounds read low
[27] = locus YPL055C, strain LGE1, active compounds read low
[28] = locus YPL241C, strain CIN2, active compounds read low
[29] = locus YPR135W, strain CTF4, active compounds read low
[30] = locus YKL190W, strain CNB1, active compounds read low

Measured: normalized growth

CCOC(=O)/C(C#N)=C/Nc1ccc2c(c1)OCO2
active: [9] 0.4 | [13] 0.889 | [16] 0.772 | [17] 0.816
inactive: [1] 0.992 | [2] 0.985 | [3] 1.01 | [4] 1.07 | [5] 0.963 | [6] 1 | [7] 0.989 | [8] 0.98 | [10] 0.986 | [11] 0.982 | [12] 0.989 | [14] 0.795 | [15] 0.971 | [18] 1.03 | [19] 0.981 | [20] 0.96 | [21] 0.884 | [22] 1.02 | [23] 0.905 | [24] 0.97 | [25] 0.946 | [26] 0.804 | [27] 0.976 | [28] 0.966 | [29] 0.786

Cc1ccc(Cl)cc1NC(=S)N(CCC#N)/N=C\c1ccc2c(c1)OCO2
inactive: [1] 0.997 | [2] 1 | [4] 1 | [6] 1.02 | [7] 1 | [8] 0.991 | [9] 0.953 | [10] 0.995 | [11] 0.995 | [12] 1 | [13] 1.02 | [30] 0.98 | [14] 0.936 | [15] 1.01 | [16] 0.925 | [17] 0.973 | [18] 0.975 | [19] 1 | [20] 1.03 | [21] 0.853 | [22] 1.02 | [23] 0.981 | [24] 0.989 | [25] 0.974 | [26] 0.998 | [27] 1.04 | [28] 0.985 | [29] 1.1

Cc1ccc(S(=O)(=O)N2CCC(N)=N2)cc1
inactive: [1] 1.03 | [2] 0.954 | [3] 1.03 | [4] 1.05 | [5] 0.984 | [6] 1.02 | [7] 0.997 | [8] 1.02 | [9] 1.1 | [10] 1.01 | [11] 0.999 | [12] 1.05 | [13] 1.02 | [30] 1 | [14] 1 | [15] 0.992 | [16] 1.02 | [17] 0.99 | [18] 1 | [19] 0.995 | [20] 1.02 | [21] 0.997 | locus YNL128W, strain TEP1, active compounds read low 1.01 | [22] 1.02 | [23] 1.04 | [24] 1 | [25] 0.992 | [27] 1 | [28] 1 | [29] 1.08

CC(C)(C)NCC(O)COc1cccc2c1CCCC2=O (configuration not stated)
inactive: locus YAL021C, strain ccr4, active compounds read low 0.97 | locus YAL026C, strain drs2, active compounds read low 0.976 | locus YAL030W, strain snc1, active compounds read low 0.985 | locus YBL061C, strain skt5, active compounds read low 0.981 | locus YBR009C, strain hhf1, active compounds read low 1 | locus YBR023C, strain chs3, active compounds read low 0.983 | locus YBR171W, strain sec66, active compounds read low 0.934 | locus YBR231C, strain swc5, active compounds read low 0.98 | locus YBR279W, strain paf1, active compounds read low 0.979 | locus YCL011C, strain gbp2, active compounds read low 0.992 | locus YCL016C, strain dcc1, active compounds read low 1.02 | [3] 0.957 | locus YCL069W, strain vba3, active compounds read low 0.952 | locus YCR088W, strain abp1, active compounds read low 0.981 | locus YDL005C, strain med2, active compounds read low 0.987 | locus YDL040C, strain nat1, active compounds read low 0.978 | locus YDR001C, strain nth1, active compounds read low 0.976 | locus YDR069C, strain doa4, active compounds read low 0.987 | locus YDR137W, strain rgp1, active compounds read low 0.983 | locus YDR159W, strain sac3, active compounds read low 0.967 | locus YDR195W, strain ref2 0.966 | locus YDR297W, strain sur2, active compounds read low 0.981 | locus YDR334W, strain swr1, active compounds read low 0.937 | locus YDR335W, strain msn5, active compounds read low 0.989 | locus YDR392W, strain spt3, active compounds read low 0.992 | locus YEL003W, strain gim4, active compounds read low 0.994 | locus YEL037C, strain rad23, active compounds read low 0.973 | locus YEL061C, strain CIN8 (second series), active compounds read low 0.961 | locus YER015W, strain faa2, active compounds read low 0.981 | locus YER016W, strain bim1, active compounds read low 1.01 | locus YER111C, strain swi4, active compounds read low 0.982 | locus YER155C, strain BEM2 (second series), active compounds read low 0.986 | locus YFR010W, strain ubp6, active compounds read low 0.95 | locus YGL167C, strain pmr1, active compounds read low 0.984 | locus YGL173C, strain kem1, active compounds read low 0.977 | locus YGL227W, strain vid30, active compounds read low 0.964 | locus YGL240W, strain doc1, active compounds read low 0.984 | locus YGL253W, strain hxk2, active compounds read low 0.99 | locus YHR013C, strain ard1, active compounds read low 0.988 | locus YHR027C, strain rpn1, active compounds read low 0.996 | [9] 0.954 | locus YHR079C, strain IRE1, active compounds read low 0.954 | locus YHR142W, strain chs7, active compounds read low 0.986 | locus YJL092W, strain hpr5, active compounds read low 0.99 | locus YJL095W, strain BCK1 (second series), active compounds read low 0.988 | locus YJL095W, strain BCK1, active compounds read low 0.98 | locus YJL115W, strain asf1, active compounds read low 0.959 | locus YJL129C, strain trk1, active compounds read low 0.97 | locus YJL154C, strain vps35, active compounds read low 0.981 | locus YJL164C, strain tpk1, active compounds read low 1 | locus YJL166W, strain qcr8, active compounds read low 0.976 | [11] 0.989 | locus YJR066W, strain TOR1, active compounds read low 0.943 | locus YKL160W, strain elf1, active compounds read low 1.01 | locus YKR026C, strain gcn3, active compounds read low 0.983 | locus YKR091W, strain srl3, active compounds read low 0.986 | locus YLL001W, strain dnm1, active compounds read low 0.985 | locus YLL026W, active compounds read low 0.993 | locus YLL041C, strain sdh2, active compounds read low 1.01 | locus YLR027C, strain aat2, active compounds read low 1.01 | locus YLR113W, strain HOG1, active compounds read low 1.01 | locus YLR221C, strain rsa3, active compounds read low 0.999 | locus YLR258W, strain gsy2, active compounds read low 0.969 | locus YLR262C, strain YPT6 (second series), active compounds read low 0.971 | locus YLR320W, strain mms22, active compounds read low 0.965 | locus YLR342W, strain FKS1, active compounds read low 0.992 | locus YLR357W, strain rsc2, active compounds read low 0.991 | locus YLR370C, strain arc18, active compounds read low 0.984 | locus YLR384C, strain iki3, active compounds read low 0.973 | locus YML120C, strain ndi1, active compounds read low 1.01 | locus YMR058W, strain fet3, active compounds read low 0.982 | locus YMR125W, strain sto1, active compounds read low 0.958 | locus YMR129W, active compounds read low 0.992 | locus YMR205C, strain PFK2, active compounds read low 0.989 | locus YMR231W, strain pep5, active compounds read low 0.983 | locus YNL071W, strain lat1, active compounds read low 0.958 | locus YNL183C, strain NPR1, active compounds read low 0.952 | locus YNL209W, strain ssb2, active compounds read low 0.984 | locus YNL248C, strain rpa49, active compounds read low 0.98 | locus YNL322C, strain KRE1 (second series), active compounds read low 1.01 | locus YNR049C, strain mso1, active compounds read low 0.993 | locus YOR001W, strain rrp6, active compounds read low 0.944 | locus YOR070C, strain gyp1, active compounds read low 0.992 | locus YOR080W, strain dia2, active compounds read low 1 | locus YOR083W, strain WHI5, active compounds read low 1.02 | locus YOR106W, strain vam3, active compounds read low 0.977 | locus YOR231W, strain MKK1, active compounds read low 0.977 | locus YOR265W, strain rbl2, active compounds read low 0.979 | locus YOR270C, strain vph1, active compounds read low 0.95 | locus YOR290C, strain snf2, active compounds read low 1.03 | locus YPL051W, strain arl3, active compounds read low 1.01 | locus YPL078C, strain atp4, active compounds read low 1 | locus YPL106C, strain sse1, active compounds read low 0.975 | locus YPL240C, strain hsp82, active compounds read low 0.996 | locus YPL256C, strain CLN2, active compounds read low 0.969

Reference: PubChem BioAssay AID1159580 (chemical genetic matrix, 2015)
